The full ranking holds about 35,000 sequences; the median of “fluorescence intensity (a.u.)” is about 10,000, and the highest 2% start at about 52,000. This excerpt belongs to a sample that is enriched for the highest values.
The sequences below were run against T1, OsWOX13 (Oryza sativa, UniProt Q5QMM3 1-267) (assay: protein-binding microarray (RPBM); PBS, 2% BSA, 51.3 ng/ul salmon testes DNA, 50 uM zinc acetate, 200 nM TF, 25 C, 1 h; high values mean tight binding). Conditions: protein: recombinant; tags: N-terminal polyhistidine and DsRed monomer fusion (pET32a); label: CyDye5-dUTP incorporated in the synthesized complementary strand; 3' TTTTT single-stranded linker to array surface; dsDNA, one strand shown.
T1 sequence: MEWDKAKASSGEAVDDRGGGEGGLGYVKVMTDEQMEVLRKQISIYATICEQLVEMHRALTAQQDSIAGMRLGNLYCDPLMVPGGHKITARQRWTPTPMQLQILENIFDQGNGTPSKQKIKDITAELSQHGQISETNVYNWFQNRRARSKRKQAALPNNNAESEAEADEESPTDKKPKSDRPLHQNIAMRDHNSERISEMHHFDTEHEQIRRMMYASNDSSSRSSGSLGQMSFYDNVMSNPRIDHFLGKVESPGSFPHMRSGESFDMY
How it was run: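 The binding signal is fluorescence intensity per feature, in arbitrary units, read on an Axon 4000B scanner. Polyhistidine- and DsRed-tagged transcription factors (N-terminal fusions) from E. coli BL21-CodonPlus were purified on Ni–NTA and applied at 200 nM for 1 h at 25 °C to a double-stranded, BSA-blocked custom Agilent array in buffer with 50 µM zinc acetate.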

Row | Sequence | binding signal
1 | GATTAATTAGGCTTCATAAATTCGTCTCGCAGTTTACAGGCGGAGTCACCTAGTGCAG | 30800 fluorescence intensity (a.u.)
2 | CTAAACCGCATAATAATTTACAGAAATGCCCCTCACCTCCCGGAGTCACCTAGTGCAG | 11300 fluorescence intensity (a.u.)
3 | CTTATAATTGATTTATAGTCTGTCATTGTATCTGCTCTTACGGAGTCACCTAGTGCAG | 65100 fluorescence intensity (a.u.)
4 | TGACCTAATTAATTATTTAACTAATAATAATTAGTGATTACGGAGTCACCTAGTGCAG | 44500 fluorescence intensity (a.u.)
5 | ACAGTGTAATTACACTATGATTGTACTGTAATTACATTTGCGGAGTCACCTAGTGCAG | 44000 fluorescence intensity (a.u.)
6 | TCGGTCTGCAAACAAATTGATTGATTTGTTTTCCTTTTGCCGGAGTCACCTAGTGCAG | 47100 fluorescence intensity (a.u.)
7 | ATATATAATCATTGATCTTAATTATTGAGTGTCAGTAGTACGGAGTCACCTAGTGCAG | 24400 fluorescence intensity (a.u.)
8 | ATGATTTGCATGATTGCTTGCTTGCTTGCTGCTATGGCCACGGAGTCACCTAGTGCAG | 62700 fluorescence intensity (a.u.)
9 | ATTAATTTGACCAACTTCATTCAACATGTAACATGGTCTCCGGAGTCACCTAGTGCAG | 16600 fluorescence intensity (a.u.)
10 | CTGATTGATTCGTAATAGTAGAATAGGACATGTTACCATACGGAGTCACCTAGTGCAG | 64500 fluorescence intensity (a.u.)
11 | CTGATTTAAATTGAAAGCAACCGTCTTTTGATTTGTGTAGCGGAGTCACCTAGTGCAG | 57100 fluorescence intensity (a.u.)
12 | CTGGATTGATTGGGAGTGTTGGGTTTCGGGCTAGATCTGGCGGAGTCACCTAGTGCAG | 65200 fluorescence intensity (a.u.)
13 | CCGATGTTTGATTGTTCGTTTTATTTGAAAGCCTTTTATGCGGAGTCACCTAGTGCAG | 20800 fluorescence intensity (a.u.)
14 | TTATGATTTCAAGGTTAATGCTGCAGTTTCAAACAAGTTACGGAGTCACCTAGTGCAG | 3480 fluorescence intensity (a.u.)
15 | AATTGAAATAATTGGAAATTTTCATATTTATATATTAAACCGGAGTCACCTAGTGCAG | 5800 fluorescence intensity (a.u.)
16 | AAGTGATTGAAATTTAATTCATGATCCTAAACCATACAACCGGAGTCACCTAGTGCAG | 53200 fluorescence intensity (a.u.)
17 | ATGATTGATTGCTTTTCCTAAATCCTAACCATGATGCTGTCGGAGTCACCTAGTGCAG | 65000 fluorescence intensity (a.u.)
18 | ACTAATTTGGTATTATAACTGTTGCTAATTATTCTATAAACGGAGTCACCTAGTGCAG | 21700 fluorescence intensity (a.u.)
19 | GGGAAGACGAGATTGAGTGGATCAAAAGCCCTAAACCAATCGGAGTCACCTAGTGCAG | 8660 fluorescence intensity (a.u.)
20 | GTAACGGGATGATTGAAGCTACAACGAGAATGGCAACGTCCGGAGTCACCTAGTGCAG | 22200 fluorescence intensity (a.u.)
21 | AGGATTAATTAGGCTTAATAAATTCGTCTCGCAGTTTACACGGAGTCACCTAGTGCAG | 22000 fluorescence intensity (a.u.)
22 | CGTTTTGTTAAATTAAAATAAATTAACAAGCCCAATTGCACGGAGTCACCTAGTGCAG | 22300 fluorescence intensity (a.u.)
23 | TTGCTGATTGTGAATGGTGGGTGCAAGGATACACTTTTCGCGGAGTCACCTAGTGCAG | 23900 fluorescence intensity (a.u.)

Row | Sequence | binding signal
24 | CATAATTGCTGATATTTTGTCTTTGGAGTTTGATCCATGGCGGAGTCACCTAGTGCAG | 44200 fluorescence intensity (a.u.)
25 | TGGGATTGGGAAATAAATGAAGGGTTAGGATTAAATGGAACGGAGTCACCTAGTGCAG | 24100 fluorescence intensity (a.u.)
26 | CTGACTTTGTCATACGTCTATGATTTGCCACTGACTTTATCGGAGTCACCTAGTGCAG | 4530 fluorescence intensity (a.u.)
27 | GCTCCAATTTAATTTCAAAATGAATTTATATATTCATTGTCGGAGTCACCTAGTGCAG | 14100 fluorescence intensity (a.u.)
28 | CAAAATTAAACTTTAAAATTCAGACTTCAGACTCCAGTGCCGGAGTCACCTAGTGCAG | 13400 fluorescence intensity (a.u.)
29 | TTAGTTTATACTCAATTAATCATTCGCTAATGGCTTACCTCGGAGTCACCTAGTGCAG | 5920 fluorescence intensity (a.u.)
30 | TAGCTAATTTGCACCCACATGCATGTGCTTCGAGTAGTTACGGAGTCACCTAGTGCAG | 7070 fluorescence intensity (a.u.)
31 | TGACTTGATTAATTGCTTCTATGTTTGGCACCCAATTAATCGGAGTCACCTAGTGCAG | 44900 fluorescence intensity (a.u.)
32 | TCCAGTGATTAATCTCTTCTCCATCTCTGCCCTGCACCCTCGGAGTCACCTAGTGCAG | 21400 fluorescence intensity (a.u.)
33 | ATTCTCTCTTTTGCTCGCTTTGTTCCCTTTTCTTTCTTTTCGGAGTCACCTAGTGCAG | 3770 fluorescence intensity (a.u.)
34 | AATAATTTGGTTAGTTATTGTTAAGGAGAAATTTGATTCCCGGAGTCACCTAGTGCAG | 12500 fluorescence intensity (a.u.)
35 | CACACTATTAATCATTTTGATTTTGGTATACTGCACTTTTCGGAGTCACCTAGTGCAG | 6110 fluorescence intensity (a.u.)
36 | TGTGATTGGTAATTGCCGAACTATTTGAAAATGGTGCGTGCGGAGTCACCTAGTGCAG | 62300 fluorescence intensity (a.u.)
37 | TAGATGATTATTATGATAGGATTGATTTGTTTAGAGTCTTCGGAGTCACCTAGTGCAG | 46100 fluorescence intensity (a.u.)
38 | TTATTTGCATTGATTTAATAGGGTTTACTCTTGCTTTGCACGGAGTCACCTAGTGCAG | 7870 fluorescence intensity (a.u.)
39 | CACTCTTGCATTTCTTTGATTGCAAATTTCCAAGGCAGAACGGAGTCACCTAGTGCAG | 5250 fluorescence intensity (a.u.)
40 | TTTTGTAACTGATCGTTATTAGATCGGATTTGTTCATTGTCGGAGTCACCTAGTGCAG | 3360 fluorescence intensity (a.u.)
41 | GACATTAATTAATTTAAATTAACGCTCACTGTTCATCGCCCGGAGTCACCTAGTGCAG | 65500 fluorescence intensity (a.u.)
42 | ATAATTTTGAAATTATTAACATGATATAAATGAGATAGAGCGGAGTCACCTAGTGCAG | 16200 fluorescence intensity (a.u.)
43 | GGTGTCTTGATTGATATGATTTAAATTATTCTTGGTCTTGCGGAGTCACCTAGTGCAG | 58500 fluorescence intensity (a.u.)
44 | TAGATGAAATGGGTTGGGTTGATTTGGGTTGAAATATGATCGGAGTCACCTAGTGCAG | 6400 fluorescence intensity (a.u.)
45 | GATTTAATGGATCACCTGCTATTACAGATTCCTTCAGTTGCGGAGTCACCTAGTGCAG | 4210 fluorescence intensity (a.u.)
46 | ACCGTAACCTGATTGATAATTTACTGATTTACTCATTGTTCGGAGTCACCTAGTGCAG | 64700 fluorescence intensity (a.u.)

— PMC7819943, “Rice protein-binding microarrays: a tool to detect cis-acting elements near promoter regions in rice”
